Data as given in PubChem BioAssay (NCI).
Compounds without any hit were thinned out: in the full panel of roughly 83,000, 20% have a hit.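 Interpretation: 100, growth as untreated; towards 0, rising growth inhibition; 0, no net growth; 0 to -100, cell death. Compounds scoring below 10 were considered active.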 Active and inactive are the calls of the source.

Experiments:
Test in all cases: NCI-60 one-dose screen, 48 h (100 = growth as untreated, 0 = no growth, -100 = all killed)
Conditions in all cases: 10 µM
NCI-H23 lung = tested on: NCI-H23 lung
NCI-H226 lung = tested on: NCI-H226 lung
NCI-H322M lung = tested on: NCI-H322M lung
HOP-62 NSCLC = tested on: HOP-62 NSCLC
NCI-H460 lung = tested on: NCI-H460 lung
HOP-92 NSCLC = tested on: HOP-92 NSCLC
NCI-H522 lung = tested on: NCI-H522 lung
A549/ATCC NSCLC = tested on: A549/ATCC NSCLC
786-0 renal = tested on: 786-0 renal
COLO 205 colon = tested on: COLO 205 colon

Measured: growth

COc1ccc(S(=O)(=O)Nc2ccc(OCc3nnc(-c4ccc(Cl)cc4)o3)c(F)c2)cc1
inactive: NCI-H23 lung 43.4% | NCI-H226 lung 59.8% | NCI-H322M lung 80.2% | HOP-62 NSCLC 74.4% | NCI-H460 lung 59.4% | HOP-92 NSCLC 60.6% | NCI-H522 lung 43.4% | A549/ATCC NSCLC 47.4% | 786-0 renal 67.8% | COLO 205 colon 89.2%

CCOC(=O)c1sc(NC(=O)c2cc(OC)c(OC)c(OC)c2)nc1C
inactive: NCI-H23 lung 93.3% | NCI-H226 lung 88.8% | NCI-H322M lung 161% | HOP-62 NSCLC 116% | NCI-H460 lung 108% | HOP-92 NSCLC 46.9% | NCI-H522 lung 67.4% | A549/ATCC NSCLC 101% | 786-0 renal 114% | COLO 205 colon 122%

CCOC(=O)[C@@H]1[C@H](c2ccccc2)[C@H]([N+](=O)[O-])[C@H](c2cn(-c3ccccc3)nc2C)N1Cc1ccccc1
inactive: NCI-H23 lung 88.6% | NCI-H226 lung 66.6% | NCI-H322M lung 104% | HOP-62 NSCLC 64.2% | NCI-H460 lung 41.9% | HOP-92 NSCLC 69.8% | NCI-H522 lung 80.6% | A549/ATCC NSCLC 66.2% | 786-0 renal 74.5% | COLO 205 colon 64.7%

CCCN(CCC)CCCNC(=O)c1cc2c(-c3ccc(OC)c(OC)c3)nn(C)c2s1
inactive: NCI-H23 lung 11.6% | NCI-H226 lung 37.5% | NCI-H322M lung 22% | HOP-62 NSCLC 34.5% | 786-0 renal 29.5% | COLO 205 colon 90.1%
active: NCI-H460 lung 8.52% | HOP-92 NSCLC -7.72% | NCI-H522 lung -17% | A549/ATCC NSCLC 9.14%

O=C1/C(=C/c2ccc(O)cc2O)N=C2SCCCN12
inactive: NCI-H23 lung 95.2% | NCI-H226 lung 106% | NCI-H322M lung 97.8% | HOP-62 NSCLC 85.4% | NCI-H460 lung 110% | HOP-92 NSCLC 108% | NCI-H522 lung 92.3% | A549/ATCC NSCLC 92.1% | 786-0 renal 81.9% | COLO 205 colon 106%

CC(C)CCN(CCCNc1c2c(nc3cc(Cl)ccc13)CCCC2)CCC(C)C
inactive: NCI-H23 lung 62.3% | NCI-H226 lung 53.8% | NCI-H322M lung 75% | HOP-62 NSCLC 77.9% | NCI-H460 lung 55.7% | HOP-92 NSCLC 12.3% | NCI-H522 lung 82.1% | A549/ATCC NSCLC 85.4% | 786-0 renal 80.1% | COLO 205 colon 32.6%

COc1ccc(-c2nnc(SCC(=O)c3ccccc3)o2)cc1
inactive: NCI-H23 lung 91.2% | NCI-H226 lung 97.5% | NCI-H322M lung 107% | HOP-62 NSCLC 84.5% | NCI-H460 lung 105% | HOP-92 NSCLC 89.2% | NCI-H522 lung 83.9% | A549/ATCC NSCLC 98.1% | 786-0 renal 79.4% | COLO 205 colon 107%

O=C(NC1CCN(Cc2ccccc2)CC1)c1cc(-c2ccncc2)nc2ccc(Cl)cc12
inactive: NCI-H23 lung 38.3% | NCI-H226 lung 26.9% | NCI-H322M lung 32.5% | HOP-62 NSCLC 45.6% | HOP-92 NSCLC 27.7% | NCI-H522 lung 28.6% | 786-0 renal 31.1% | COLO 205 colon 18.5%
active: NCI-H460 lung 6.31% | A549/ATCC NSCLC 6.48%

O=C(C=P(c1ccccc1)(c1ccccc1)c1ccccc1)c1ccc(Br)cc1
inactive: NCI-H23 lung 85.8% | NCI-H226 lung 96.5% | NCI-H322M lung 78.6% | HOP-62 NSCLC 125% | NCI-H460 lung 93% | HOP-92 NSCLC 67.1% | NCI-H522 lung 59.5% | A549/ATCC NSCLC 72.4% | 786-0 renal 97.9% | COLO 205 colon 96%

S=c1c2ncccc2c(-c2ccccn2)nn1Cc1ccccn1
inactive: NCI-H23 lung 90.6% | NCI-H226 lung 104% | NCI-H322M lung 102% | HOP-62 NSCLC 85.3% | NCI-H460 lung 108% | HOP-92 NSCLC 94.7% | NCI-H522 lung 88.5% | A549/ATCC NSCLC 81% | 786-0 renal 96.9% | COLO 205 colon 92.8%

O=C1NN(c2ccccc2)C(c2cccnc2)=N/C1=C\c1cccnc1
inactive: NCI-H23 lung 89.4% | NCI-H226 lung 80.8% | NCI-H322M lung 84.9% | HOP-62 NSCLC 92% | NCI-H460 lung 95.2% | HOP-92 NSCLC 99% | NCI-H522 lung 105% | A549/ATCC NSCLC 112% | 786-0 renal 98.8% | COLO 205 colon 105%

O=C(/C=C/c1nnc2n(Cc3ccccc3)c(=O)c3c4c(sc3n12)CCCC4)c1ccccc1
active: NCI-H522 lung -3.27%
inactive: NCI-H23 lung 96.9% | NCI-H226 lung 102% | NCI-H322M lung 107% | HOP-62 NSCLC 92.4% | NCI-H460 lung 104% | HOP-92 NSCLC 77.1% | A549/ATCC NSCLC 104% | 786-0 renal 83.8% | COLO 205 colon 78.6%

C[N+]1(CC2CO2)CCCCCC1 (stereo not given)
inactive: NCI-H23 lung 110% | NCI-H226 lung 99.4% | NCI-H322M lung 107% | HOP-62 NSCLC 103% | NCI-H460 lung 106% | HOP-92 NSCLC 113% | NCI-H522 lung 107% | A549/ATCC NSCLC 107% | 786-0 renal 105% | COLO 205 colon 120%

N#C/C(=C/c1cc([N+](=O)[O-])ccc1Cl)C(N)=O
inactive: NCI-H23 lung 98.4% | NCI-H226 lung 94.4% | NCI-H322M lung 97.2% | HOP-62 NSCLC 94.8% | NCI-H460 lung 110% | HOP-92 NSCLC 87.8% | NCI-H522 lung 87.7% | A549/ATCC NSCLC 106% | 786-0 renal 104% | COLO 205 colon 117%

CC[C@@]1(C(N)=O)CC2C=CC1C2 (stereo not given in full)
inactive: NCI-H23 lung 110% | NCI-H226 lung 102% | NCI-H322M lung 142% | HOP-62 NSCLC 111% | NCI-H460 lung 122% | HOP-92 NSCLC 97.2% | NCI-H522 lung 101% | A549/ATCC NSCLC 107% | 786-0 renal 98.9% | COLO 205 colon 114%

N/C(=N\O)c1cn(C2OC(CO)C(O)C2O)c2ncnc(N)c12 (stereo not given)
inactive: NCI-H226 lung 26.4% | NCI-H322M lung 11% | 786-0 renal 20.9%
active: NCI-H23 lung -1.68% | HOP-62 NSCLC -18.8% | NCI-H460 lung -44.1% | HOP-92 NSCLC -6.61% | NCI-H522 lung -42.9% | A549/ATCC NSCLC 4.88% | COLO 205 colon -92.4%

COCCOC(=O)NC(=O)Nc1ccc(/C(=N/O)c2ccc(Cl)cc2)cc1
active: NCI-H460 lung 7.81% | NCI-H522 lung -38.3% | COLO 205 colon -42.6%
inactive: NCI-H23 lung 29.2% | NCI-H226 lung 33.3% | NCI-H322M lung 30.5% | HOP-62 NSCLC 19.2% | HOP-92 NSCLC 44.6% | A549/ATCC NSCLC 15.4% | 786-0 renal 22.3%

Nc1ccc(Sc2ccc3c4c2cccc4c(=O)n2c4ccccc4nc32)cc1
inactive: NCI-H23 lung 37.5% | NCI-H226 lung 40.6% | NCI-H322M lung 61.8% | HOP-62 NSCLC 51.2% | HOP-92 NSCLC 28.7% | NCI-H522 lung 60% | A549/ATCC NSCLC 20.6% | 786-0 renal 37.3% | COLO 205 colon 50.8%
active: NCI-H460 lung 9.47%

COc1ccc(S(=O)(=O)Nc2cc(/C=C\c3cc(OC)c(OC)c(OC)c3)ccc2OC)cc1
inactive: NCI-H23 lung 27.6% | NCI-H226 lung 11.8% | NCI-H322M lung 23.8% | HOP-62 NSCLC 48.7% | HOP-92 NSCLC 12.7% | A549/ATCC NSCLC 18% | 786-0 renal 19%
active: NCI-H460 lung 5.27% | NCI-H522 lung -27.9% | COLO 205 colon -59.2%

CC(=O)OC1Oc2ccccc2-c2oc(=O)c(-c3ccc(F)cc3)cc21 (stereo not given)
inactive: NCI-H23 lung 92.5% | NCI-H226 lung 91.9% | NCI-H322M lung 107% | HOP-62 NSCLC 101% | NCI-H460 lung 94.4% | HOP-92 NSCLC 112% | NCI-H522 lung 42.5% | A549/ATCC NSCLC 57.8% | 786-0 renal 95.4% | COLO 205 colon 108%

O=C(CCl)N1c2ccccc2Sc2ccc3ccccc3c21
active: NCI-H23 lung -76.5% | HOP-62 NSCLC -77.8% | NCI-H460 lung -35.4% | HOP-92 NSCLC -78.3% | NCI-H522 lung -81.1% | 786-0 renal -62.8% | COLO 205 colon -76.3%
inactive: NCI-H226 lung 34.4% | NCI-H322M lung 65.9% | A549/ATCC NSCLC 38%

O=[N+]([O-])c1ccc(-c2nc(-c3ccccc3)c(-c3ccccc3)n2-c2ccccc2)cc1
inactive: NCI-H23 lung 25.2% | NCI-H226 lung 57% | NCI-H322M lung 58.5% | HOP-62 NSCLC 38.2% | NCI-H460 lung 36.4% | A549/ATCC NSCLC 34.6% | 786-0 renal 57.3% | COLO 205 colon 68.1%
active: HOP-92 NSCLC -12.6% | NCI-H522 lung -11.7%

Cc1nnc2c3nnc(-c4ccc(Cl)cc4)n3c3ccccc3n12
inactive: NCI-H23 lung 103% | NCI-H226 lung 94.7% | NCI-H322M lung 86.4% | HOP-62 NSCLC 93.4% | NCI-H460 lung 103% | HOP-92 NSCLC 79.5% | NCI-H522 lung 86.6% | A549/ATCC NSCLC 96.8% | 786-0 renal 97.2% | COLO 205 colon 111%

COc1ccc(-c2[nH]ncc2-c2cc(OC)c(OC)c(OC)c2)cc1
inactive: NCI-H23 lung 24.9% | NCI-H226 lung 58.7% | NCI-H322M lung 21.8% | HOP-62 NSCLC 35.6% | A549/ATCC NSCLC 18%
active: NCI-H460 lung 4.05% | HOP-92 NSCLC -10.4% | NCI-H522 lung -36.8% | 786-0 renal 3.72% | COLO 205 colon -72.4%

Cn1cnc([N+](=O)[O-])c1Sc1nnc(-c2ccccc2)c(-c2ccccc2)n1
inactive: NCI-H23 lung 79.5% | NCI-H226 lung 77.1% | NCI-H322M lung 102% | HOP-62 NSCLC 97.3% | NCI-H460 lung 113% | HOP-92 NSCLC 71.1% | NCI-H522 lung 85.4% | A549/ATCC NSCLC 114% | 786-0 renal 85.4% | COLO 205 colon 90.2%

O/N=C1\CCC2CCCCC2C1 (stereo not given)
inactive: NCI-H23 lung 103% | NCI-H226 lung 103% | NCI-H322M lung 106% | HOP-62 NSCLC 108% | NCI-H460 lung 103% | HOP-92 NSCLC 82.9% | NCI-H522 lung 93.4% | A549/ATCC NSCLC 96.6% | 786-0 renal 105% | COLO 205 colon 114%

C[N+]1=C(/C=C/c2ccc(I)cc2)C(C)(C)c2ccccc21
inactive: NCI-H23 lung 82% | NCI-H226 lung 104% | NCI-H322M lung 89.1% | HOP-62 NSCLC 108% | NCI-H460 lung 103% | HOP-92 NSCLC 65% | NCI-H522 lung 68.8% | A549/ATCC NSCLC 109% | 786-0 renal 97.4% | COLO 205 colon 95%

c1ccc(CC(NCCNC(Cc2ccccc2)c2ccccc2)c2ccccc2)cc1 (stereo not given)
active: NCI-H460 lung -13.9% | HOP-92 NSCLC -9.41% | NCI-H522 lung -40.5% | COLO 205 colon -59.5%
inactive: NCI-H23 lung 25% | NCI-H226 lung 38% | NCI-H322M lung 66.2% | HOP-62 NSCLC 61.1% | A549/ATCC NSCLC 36.8% | 786-0 renal 35.9%
